Drawing on PubChem BioAssay AID1063 (University of Pittsburgh Molecular Library Screening Center, 2008), this text covers inhibition for 112 compounds.

The campaign covered roughly 200,000 compounds. About 18,000 (9%) were called active. For the sample, actives were picked, then their nearest neighbours and some compounds at random. A number with no mark means an inactive call. Cut-off read from the data, not from the text of the source: active = inhibition above about 50%; inactive = the rest.

The nature of the assay: antileishmanial activity against promastigotes – primary screen (AID 1063).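 Note: promastigotes grown with compound for 44 hours at 28 °C.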 The settings on record: Leishmania major promastigotes, resazurin fluorescence viability; at 10 µM; stronger effect = higher value. For orientation: Resazurin is reduced to fluorescent resorufin, in cell work by metabolically active cells.
As for `COc1ccc(CCNC(=O)CSc2nc(-c3ccc(OC)c(OC)c3)ccc2C#N)cc1`, the inhibition was 27.6%. Under `CCOc1ccc(C(=O)NC2CCN(C(=O)Nc3ccccc3OC)CC2)cc1` stands -1.82%.

For `COC(=O)c1c(NC(=O)CCCC(=O)O)sc2c1CCCCC2`, the inhibition was -4.64%. Under `CCC1CCc2c(sc(NC(C)=O)c2C#N)C1` (configuration not stated) stands -3.49%.

Regarding `C/C(=N\OC(=O)c1ccccc1)c1c(C)nc2cc(C)ccn12`, the inhibition is 5.76%. Under `COc1ccccc1N(C)S(=O)(=O)c1ccc(Cl)c(C(=O)N2CCC(C(N)=O)CC2)c1` stands -3.28%; under `COC(=O)c1ccc(CN2CCN(CCCc3ccccc3)C(CCO)C2)cc1` (configuration not stated), 83.9% (active). The same measure for `C=CCc1cccc2cc(C(=O)NC3CCCC3)c(=O)oc12`: 3.36%; for `Cc1cc(C)n(-c2nc(C(F)(F)F)nc3ccccc23)n1`: 24.4%; for `O=C(NNC(=S)NC1CCCCC1)c1ccccc1Cl`: 16.1%. In the case of `COCCNC(=O)CN(C(=O)CCC(=O)Nc1cc(C)on1)c1ccc(C)cc1C`, the inhibition is 2.39%. Under `Cc1cccc(N2CCN(C(c3ccccc3)c3nnnn3CC3CCCO3)CC2)c1C` (configuration not stated) stands 75.9% (active); under `O=C(CSCc1ccc(Cl)cc1)N1CCCCC1`, -3.7%. Under `COc1cc(NC(=O)COc2ccccc2Cl)ccc1NC(=O)C(C)C` stands 1.32%; under `CCCCN(C)CCNC(=O)CSCc1ccc(C)cc1`, 35.7%. Take `O=C1N/C(=C/c2cccs2)C(=O)N1Cc1ccc(F)cc1`: the inhibition was -5.2%. For the compound `COC(=O)CN1C(=O)N/C(=C/c2ccc(OC)c(C)c2OC)C1=O`, the inhibition is -9.01%.

As for `c1ccc2c(NC3C4CC5CC(C4)CC3C5)nc(N3CCOCC3)nc2c1` (configuration not stated), the inhibition is 69.9% (active). The same measure for `COc1ccc(CC(=O)NCc2nnc(SCC(=O)Nc3ncc(C)s3)n2C)cc1`: -4.95%; for `Cc1cc(C)c2[nH]c(=O)c(C(c3nnnn3Cc3ccc4c(c3)OCO4)N3CCCC3)cc2c1` (configuration not stated): 27.4%; for `CCOC(=O)CSc1nc(C)cc2c1C(=O)OC2`: 3.71%. Under `Cc1ccc(CN2CCN(Cc3ccccc3-c3ccco3)CC2CCO)o1` (configuration not stated) stands 3.16%. The same measure for `COc1ccc(-n2c(SCC(=O)NCc3ccco3)nnc2-c2c[nH]c3ccccc23)cc1`: 97.7% (active); for `COc1cccc(/C=N/Nc2ncc(C(F)(F)F)cc2Cl)c1O`: 28.2%. As to `O=C(c1ccc2ccccc2n1)N1CCN(c2ccccc2Cl)CC1`, the inhibition was -3.63%. The same measure for `CCN(CC)CC(=O)Nc1sc2c(c1C(=O)c1ccccc1C)CCC2`: 47.2%. `O=S1(=O)CCC(NC(=S)SCc2ccccc2Br)C1` (configuration not stated): the inhibition was 89.6% (active).

`NS(=O)(=O)c1cccc(NC(=O)CSc2nc3ccccc3n2-c2ccccc2)c1`: the inhibition is 9.64%. The same measure for `COc1ccc(N2C(=O)CC(Nc3ccc(F)cc3)C2=O)c([N+](=O)[O-])c1` (configuration not stated): -0.61%; for `COc1ccc(OC)c(NC(=O)CCN2CCC(C)CC2)c1`: 1.65%; for `Cc1ccccc1NC(=S)N(CCCN1CCOCC1)Cc1cccs1`: 61.8% (active). Under `O=S(=O)(c1ccc2c(c1)OCCO2)N1CCc2ccccc21` stands -6.88%; under `Cc1cc(N)n2nc(-c3ccc(C(C)(C)C)cc3)cc2n1`, 80.3% (active); under `Cc1ccc(C(=O)COC(=O)CCCC(=O)NC2CCCCC2)cc1[N+](=O)[O-]`, 33.2%. Under `COc1ccc(/C=N/NC(=O)C(C)N(c2ccc(OC)cc2)S(C)(=O)=O)cc1` (configuration not stated) stands 4.55%; under `Cc1cccc(C(=O)N2CCc3c([nH]c4ccccc34)C2CC(C)C)n1` (configuration not stated), 31.8%. Consider `CCc1nnc(NC(=O)CSc2nnnn2-c2cccc(C(C)=O)c2)s1`, for which the inhibition was -4.47%. The same measure for `C/C(=N/N1CCN(Cc2cccc3ccccc23)CC1)c1cccnc1`: 17.2%; for `Cc1ccccc1Nc1scc(-c2ccc(Br)cc2)[n+]1-c1ccccc1C`: 31%.

In the case of `COc1cc(OC)cc(-c2nnc(SCC(=O)Nc3ccc(C(=O)O)cc3)s2)c1`, the inhibition is -10.5%. Under `CCOC(=O)C1CCN(CCC(=O)Nc2cccc(C)c2)CC1` stands 92.7% (active). The same measure for `Cc1ccc(NC(=O)C(=O)NCC2CCN(C(=O)c3cccc([N+](=O)[O-])c3)CC2)cc1`: 23%; for `COc1ccc(CN(C)C(C)C(=O)NC2CCCc3ccccc32)cc1` (configuration not stated): 10%. Under `CC(=O)Nc1ccccc1NC(=O)c1cc(C)cc(C)c1` stands -0.58%; under `COCCn1c(C)cc(C2=NNC(=Nc3ccc(F)cc3)SC2)c1C`, -1.36%; under `COc1ccc(CCNC(=O)CN(c2ccccc2)S(C)(=O)=O)cc1OC`, -7.09%.

In the case of `CCOC(=O)/C(=N\Nc1ccccc1Cl)N(C)C1CCS(=O)(=O)C1` (configuration not stated), the inhibition is -1.23%. The same measure for `CC1Cc2ccccc2N1S(=O)(=O)c1c(N)n(C)c(=O)n(C)c1=O` (configuration not stated): 99.8% (active); for `Cc1c(Cl)cccc1NC(=S)N(Cc1ccccc1)Cc1cccnc1`: 90.4% (active); for `O=C(CCNC(=O)c1ccc([N+](=O)[O-])cc1)Nc1ccccc1N1CCOCC1`: 7.58%.

In the case of `CCN(C(=O)COC(=O)c1cc(S(=O)(=O)N2CCc3ccccc32)ccc1OC)C1CCS(=O)(=O)C1` (configuration not stated), the inhibition is -4.24%. With `Cc1cc(C)c(C#N)c(SCC(=O)Nc2ccccc2)n1`, the inhibition is -5.68%. The same measure for `CCCCOc1ccc(C(=O)NN2CCN(C)CC2)cc1`: -6.12%. The same measure for `Cc1cnc(NC(=O)CSc2nnc(-c3ccccc3)n2Cc2ccccc2)s1`: 12.5%; for `CCC(=O)N1CCC(C(N)=O)(N2CCCCC2)CC1`: 0.56%; for `Nc1nc2n(n1)C(c1ccco1)CC(c1ccc(Cl)c(Cl)c1)N2` (configuration not stated): -1.56%. Under `CC(=O)c1c(O)cc2n(c1=O)-c1ccc(Cl)cc1C2(C)C` stands -6.77%; under `CCc1ccc(CN(C)Cc2nc(Cc3ccccc3)no2)nc1`, 14%.

For `CCC(C)NC(=O)c1nn(C)c(=O)c2ccccc12` (configuration not stated), the inhibition is 0.91%. For `C=C1C2C[C@H](O)C(C)(C)[C@@]2(O)[C@H](O)C[C@]23C[C@@](C)(O)[C@H](CC[C@H]12)[C@H]3O` (some centres not stated), the inhibition was -5.47%.

In the case of `CCCOC(=O)c1c(NC(=O)c2cnn3c2NC(c2ccccc2)CC3C(F)(F)F)sc2c1CCCC2` (configuration not stated), the inhibition is 4.09%.

Turning to `O=C(CN1CCN(Cc2ccc(F)cc2Cl)C1=O)NCc1cccs1`, the inhibition is -13%. On to `COc1ccc(C2c3[nH]c4ccccc4c3CCN2CCCn2cccn2)cc1C` (configuration not stated), for which the inhibition is 16.8%. On to `O=C(CCC(=O)Nc1ccccc1)N/N=C/c1ccccc1F`, for which the inhibition was 0.99%. Under `CC(=O)N/C(=C/c1ccc(Cl)cc1)C(=O)NCCc1c[nH]c2ccccc12` stands 92.8% (active). The same measure for `Fc1ccc(COc2cccc(-c3n[nH]c(=S)o3)c2)cc1`: -2.62%; for `O=C(Nc1ccc(Br)cn1)c1ccc([N+](=O)[O-])cc1Cl`: 13.7%. Regarding `S=C(NCc1cccnc1)Nc1ccc(Cl)cc1Cl`, the inhibition is 10.6%. In the case of `N#Cc1c(N)nc2c3c(sc(=N)c2c1N)NC(=O)CC3c1ccccc1Cl` (configuration not stated), the inhibition was 75.7% (active).

For `O=C(c1cccc(F)c1)N1CCN(c2ccc([N+](=O)[O-])c3cccnc23)CC1`, the inhibition is 45.7%. Under `CC(C)(C)NC(=O)C(=O)NCc1ccncc1` stands 77.7% (active); under `Cc1cnc(C(=O)OCC(=O)NCCCc2ccccc2)cn1`, -4.28%; under `Cc1ccc(-c2csc(-c3c[nH]c4ccccc34)n2)cc1`, -3.69%. Under `Cc1cccc(CC(=O)N2CCN=C2SCc2ccc([N+](=O)[O-])cc2)c1` stands 88.4% (active). On to `COc1cccc(-c2ccc(SCC(=O)N3CCN(c4ccccc4)CC3)nn2)c1`, for which the inhibition is 4.58%. The same measure for `CCOc1ccc(NC(=O)CCC(=O)N/N=C/c2ccc([N+](=O)[O-])s2)cc1`: 96.6% (active); for `N#C/C(=C\c1ccccc1C(F)(F)F)C(=O)Nc1ccccc1F`: 7.15%. As to `C/C(N)=C(/C#N)C(=O)COC(=O)c1cc(-c2ccccc2)nc2ccc(Br)cc12`, the inhibition was -4.87%. The same measure for `C=Cn1c(C(=O)O)ccc1-c1ccc(OC)cc1`: -4.56%; for `COC(=O)C1=C(C)N(C)C(C)=C(C(=O)OC)C1c1cccc(Br)c1`: 52.8% (active). The same measure for `CC1(C)OC(=O)C(=CNC(CO)C(=O)O)C(=O)O1` (configuration not stated): -4.58%. Under `Cc1cc(CNC(=O)c2cccc([N+](=O)[O-])c2)c2ccccc2n1` stands 9.74%. For `Cc1ccc(S(=O)(=O)N2CCN(S(=O)(=O)N3CCOCC3)CC2)cc1`, the inhibition was -6.92%. As to `N#Cc1c(NC(=O)C2CC(Cl)=CCC2C(=O)O)sc2c1CCCCC2` (configuration not stated), the inhibition is -8.36%. The same measure for `CCCC(=O)NC(=S)Nc1ccc(CN2CCOCC2)cc1`: 5.07%. The same measure for `COCCN(C(=O)c1ccccc1F)c1c(N)n(Cc2ccccc2)c(=O)[nH]c1=O`: -1.31%; for `O=C(COc1ccc(-c2ccccc2)cc1)NN=C1CCCC1`: -3.72%; for `CC1CN(/C=C/C(=O)C(F)(F)F)CC(C)O1` (configuration not stated): -1.49%. The same measure for `Cc1nnc(SCc2cccc(Cl)c2)n(N)c1=O`: 9.66%.

In the case of `CCN(CC)S(=O)(=O)c1ccc(N(C)Cc2cccc(OC)c2OC)nc1`, the inhibition was 8.96%. As to `COCc1c(C(=O)N/N=C/C2CC=CCC2)nnn1-c1nonc1N` (configuration not stated), the inhibition is -6.32%. As to `COc1ccc(N(CC(=O)Nc2ccc(C)cc2C)S(=O)(=O)c2ccccc2[N+](=O)[O-])c(OC)c1`, the inhibition was 9.22%. `N/C(=N\OC(=O)CC1CCCCC1)c1ccccc1`: the inhibition was 57.8% (active). Under `CC(=O)NC1=NN(C(C)=O)C(C)(c2ccc(Cl)s2)S1` (configuration not stated) stands 37.2%; under `CCOc1cnc(-c2c(-c3ccccc3Cl)noc2C)o1`, -0.43%; under `Cc1cccc(N2CCN(C(=O)c3cnn4c(C(F)F)cc(-c5ccccc5)nc34)CC2)c1C`, 90.6% (active). `O=C(COC(=O)c1n[nH]c2ccccc12)NCc1ccccc1`: the inhibition was 3.11%. The same measure for `COCCN(Cc1nc(-c2ccc(C(F)(F)F)cc2)no1)C(C)C`: 0.28%. Turning to `CCOC(=O)C1(S(=O)(=O)c2ccc(Cl)cc2)CCN(Cc2ccccc2)CC1`, the inhibition was 29.3%. On to `O=C(Oc1cccc(NC2=NS(=O)(=O)c3ccccc32)c1)c1ccncc1`, for which the inhibition was -2.71%. For `Cc1[nH][nH]c(=O)c1C(c1ccc(-c2ccc(Cl)cc2)o1)c1c(C)[nH][nH]c1=O`, the inhibition was 100% (active).

With `COc1ccc2c(c1)C(c1cccs1)=NNC(c1cccnc1)=N2`, the inhibition was 23.7%. The same measure for `O=c1[nH]c(CN2CCN(S(=O)(=O)c3ccc4c(c3)OCCO4)CC2)nc2sc3c(c12)CCCC3`: 26.5%; for `C=CCn1c(SCc2cc(C(=O)OC)c(C)o2)nnc1-c1ccncc1`: -5.9%.

`CCOC(=O)c1cnc2ccc(F)cc2c1Nc1ccc2c(c1)OCCO2`: the inhibition was 85.4% (active).

In the case of `CCc1ccc(N2CC(O)=C(c3nc4ccccc4c(=O)[nH]3)C2=N)cc1`, the inhibition was -1.01%. For `Fc1ccccc1COc1ccccc1CNCc1ccncc1`, the inhibition was 98.5% (active). As to `Cc1ccc(C(=O)N/C(=C\c2cccs2)C(=O)NCCc2ccccn2)cc1C`, the inhibition is 16.6%. Under `CC1=NN(C(=O)c2ccc(Br)cc2)C(O)(c2ccccc2)C1` (configuration not stated) stands -9.77%; under `COc1ccccc1NC(=O)CSc1nnc(-c2ccoc2C)n1CCc1ccccc1`, 76.2% (active). Regarding `O=C(O)c1ccn(COc2ccc(Br)cc2)n1`, the inhibition was -6.55%. The same measure for `C=CCn1c(CCc2ccc(OC(C)C)cc2)n[nH]c1=S`: 1.12%.

The inhibition is the change of the read-out against control, counted positive when it falls.
